Reference: paper PMC7862700, “An all-to-all approach to the identification of sequence-specific readers for epigenetic DNA modifications on cytosine”

Experiments:
Assay in all cases: DAPPL (digital affinity profiling via proximity ligation, sequencing); 10 mM Tris-HCl pH 7.5, 50 mM NaCl, 1 mM DTT, 4% glycerol, room temperature, 30 min; GST-TFs on glutathione beads, 16-mer random dsDNA library, 0.1% formaldehyde crosslink after washing; high values mean tight binding
Details in all cases: protein: recombinant; tags: N-terminal GST; dsDNA, one strand shown
FLI1 = molecular target: T1, FLI1 (Homo sapiens, UniProt Q01543 1-452)
T1 sequence: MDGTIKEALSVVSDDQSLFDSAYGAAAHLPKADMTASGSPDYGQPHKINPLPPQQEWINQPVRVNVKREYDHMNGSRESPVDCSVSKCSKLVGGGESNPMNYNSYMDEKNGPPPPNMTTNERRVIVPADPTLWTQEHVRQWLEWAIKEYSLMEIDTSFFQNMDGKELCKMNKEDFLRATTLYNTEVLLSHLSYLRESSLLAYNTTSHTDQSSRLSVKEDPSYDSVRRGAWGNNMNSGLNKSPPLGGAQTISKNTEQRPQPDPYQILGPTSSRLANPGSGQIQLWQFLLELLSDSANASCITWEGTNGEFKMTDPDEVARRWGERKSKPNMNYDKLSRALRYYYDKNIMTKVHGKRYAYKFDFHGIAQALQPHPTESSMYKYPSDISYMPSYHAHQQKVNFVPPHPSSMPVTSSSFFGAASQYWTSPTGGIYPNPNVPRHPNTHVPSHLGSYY
Outline: (§1)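 Beads coated with glutathione captured GST-fused human transcription factors that had been expressed in yeast, and the factors were then given DNA barcodes and pooled with a tag-only sample. The pools were incubated with 200 nmole of a random double-stranded 16-mer DNA library in Tris/NaCl/DTT/glycerol buffer for 30 min at room temperature, washed, crosslinked with 0.1% formaldehyde and proximity-ligated with BsaI/T4 ligase at 37 °C for 1 h. PCR amplification and Illumina NextSeq500 sequencing came last. Binding signal is each hexamer's read frequency for a factor divided by its frequency for the tag-only sample.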

ELK1 = molecular target: T2, ELK1 (Homo sapiens, UniProt P19419 1-428)
T2 sequence: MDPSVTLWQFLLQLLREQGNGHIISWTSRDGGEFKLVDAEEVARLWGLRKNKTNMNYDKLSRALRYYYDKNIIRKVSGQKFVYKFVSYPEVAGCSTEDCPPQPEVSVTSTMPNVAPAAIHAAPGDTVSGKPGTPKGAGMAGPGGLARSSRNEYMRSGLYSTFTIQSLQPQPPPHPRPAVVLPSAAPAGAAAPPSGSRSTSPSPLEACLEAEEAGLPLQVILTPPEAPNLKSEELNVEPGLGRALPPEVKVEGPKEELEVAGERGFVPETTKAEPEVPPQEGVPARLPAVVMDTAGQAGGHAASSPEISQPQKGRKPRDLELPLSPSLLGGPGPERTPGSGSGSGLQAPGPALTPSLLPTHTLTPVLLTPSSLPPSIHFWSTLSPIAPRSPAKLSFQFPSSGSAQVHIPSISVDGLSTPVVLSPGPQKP
Outline: as §1

GABPA = molecular target: T3, GABPA (Homo sapiens, UniProt Q06546 1-454)
T3 sequence: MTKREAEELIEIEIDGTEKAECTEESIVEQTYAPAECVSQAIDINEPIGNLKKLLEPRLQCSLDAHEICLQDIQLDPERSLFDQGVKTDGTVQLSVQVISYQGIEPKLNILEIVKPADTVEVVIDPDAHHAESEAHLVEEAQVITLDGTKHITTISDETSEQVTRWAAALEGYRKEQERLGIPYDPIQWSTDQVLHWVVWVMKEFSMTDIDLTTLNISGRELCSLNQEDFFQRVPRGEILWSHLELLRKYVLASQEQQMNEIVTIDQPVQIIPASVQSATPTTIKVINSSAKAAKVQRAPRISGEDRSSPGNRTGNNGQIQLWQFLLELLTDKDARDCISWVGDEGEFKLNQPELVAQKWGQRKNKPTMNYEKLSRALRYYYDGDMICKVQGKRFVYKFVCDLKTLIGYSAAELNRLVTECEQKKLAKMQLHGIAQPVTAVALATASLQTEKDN
Outline: as §1

ERG = molecular target: T4, ERG (Homo sapiens, UniProt P11308 1-479)
T4 sequence: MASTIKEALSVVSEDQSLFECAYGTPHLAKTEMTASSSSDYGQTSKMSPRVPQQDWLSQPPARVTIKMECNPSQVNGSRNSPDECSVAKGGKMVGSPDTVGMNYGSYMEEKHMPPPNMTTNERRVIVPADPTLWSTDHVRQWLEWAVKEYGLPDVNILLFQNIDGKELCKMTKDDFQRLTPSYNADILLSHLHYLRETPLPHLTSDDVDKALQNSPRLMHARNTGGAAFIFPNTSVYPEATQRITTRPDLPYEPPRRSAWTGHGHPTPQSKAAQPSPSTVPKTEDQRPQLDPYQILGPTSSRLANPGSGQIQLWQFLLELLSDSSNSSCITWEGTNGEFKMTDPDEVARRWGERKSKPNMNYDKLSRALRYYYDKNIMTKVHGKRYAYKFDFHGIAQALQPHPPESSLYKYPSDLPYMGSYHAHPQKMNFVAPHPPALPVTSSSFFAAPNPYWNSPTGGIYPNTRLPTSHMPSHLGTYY
Outline: as §1

ELF1 = ELF1 (Homo sapiens, UniProt P32519 1-619)
Outline: as §1

EHF = molecular target: T5, EHF (Homo sapiens, UniProt Q9NZC4 1-300)
T5 sequence: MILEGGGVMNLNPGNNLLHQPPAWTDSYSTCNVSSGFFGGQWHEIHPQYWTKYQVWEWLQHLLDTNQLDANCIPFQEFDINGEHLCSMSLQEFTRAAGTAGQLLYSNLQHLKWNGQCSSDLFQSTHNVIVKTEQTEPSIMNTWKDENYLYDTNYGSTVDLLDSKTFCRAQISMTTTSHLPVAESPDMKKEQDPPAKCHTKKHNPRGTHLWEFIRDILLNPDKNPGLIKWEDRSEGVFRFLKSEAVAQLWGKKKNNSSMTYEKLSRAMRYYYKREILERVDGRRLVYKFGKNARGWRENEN
Outline: as §1

SPI1 = SPI1 (Homo sapiens, UniProt P17947 1-270)
Outline: as §1

SPIB = SPIB (Homo sapiens, UniProt Q01892 1-262)
Outline: as §1

ELK3 = molecular target: T6, ELK3 (Homo sapiens, UniProt P41970 1-407)
T6 sequence: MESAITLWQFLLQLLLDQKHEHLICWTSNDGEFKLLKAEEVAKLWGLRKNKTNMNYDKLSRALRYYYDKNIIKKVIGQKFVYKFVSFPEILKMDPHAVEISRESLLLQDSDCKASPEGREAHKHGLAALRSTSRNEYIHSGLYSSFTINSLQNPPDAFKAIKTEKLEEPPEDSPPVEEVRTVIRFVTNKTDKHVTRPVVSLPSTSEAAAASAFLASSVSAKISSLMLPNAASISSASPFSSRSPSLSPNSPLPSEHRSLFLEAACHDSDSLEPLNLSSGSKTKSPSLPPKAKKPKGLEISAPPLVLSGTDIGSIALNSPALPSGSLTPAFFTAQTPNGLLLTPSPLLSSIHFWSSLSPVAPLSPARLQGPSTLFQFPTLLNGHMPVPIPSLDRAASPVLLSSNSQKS
Outline: as §1

Sequence of ELF1 (P32519 whole entry): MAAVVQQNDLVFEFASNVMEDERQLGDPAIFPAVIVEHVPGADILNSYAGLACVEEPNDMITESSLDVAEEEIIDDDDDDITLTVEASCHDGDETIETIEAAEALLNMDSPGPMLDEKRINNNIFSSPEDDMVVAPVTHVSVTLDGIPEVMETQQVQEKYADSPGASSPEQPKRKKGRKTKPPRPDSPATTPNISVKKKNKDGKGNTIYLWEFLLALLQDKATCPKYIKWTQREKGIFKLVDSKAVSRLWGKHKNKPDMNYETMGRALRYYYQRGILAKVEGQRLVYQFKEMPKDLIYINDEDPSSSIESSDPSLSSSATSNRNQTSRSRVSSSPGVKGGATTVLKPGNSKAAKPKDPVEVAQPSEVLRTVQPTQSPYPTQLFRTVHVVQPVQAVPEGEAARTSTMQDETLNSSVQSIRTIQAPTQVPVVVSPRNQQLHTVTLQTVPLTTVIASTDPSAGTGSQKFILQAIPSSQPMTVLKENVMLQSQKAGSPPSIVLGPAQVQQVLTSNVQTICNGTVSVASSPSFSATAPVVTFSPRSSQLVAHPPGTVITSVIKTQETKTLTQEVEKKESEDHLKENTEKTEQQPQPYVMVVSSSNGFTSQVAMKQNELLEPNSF
Sequence of SPIB (Q01892 whole entry): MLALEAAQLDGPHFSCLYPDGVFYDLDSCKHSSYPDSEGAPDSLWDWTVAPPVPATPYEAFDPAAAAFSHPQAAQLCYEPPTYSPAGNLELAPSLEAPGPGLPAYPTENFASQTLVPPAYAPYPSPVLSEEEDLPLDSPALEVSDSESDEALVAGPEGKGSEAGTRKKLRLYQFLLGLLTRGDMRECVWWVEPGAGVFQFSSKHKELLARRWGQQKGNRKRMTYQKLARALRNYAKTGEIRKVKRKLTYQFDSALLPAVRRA

With TTGTCT the binding signal (FLI1) was 1.29 fold enrichment (6-mer frequency, TF over GST control), the binding signal (ELK1) was 1.23 fold enrichment (6-mer frequency, TF over GST control) and the binding signal (GABPA) was 1.33 fold enrichment (6-mer frequency, TF over GST control). For the same sequence, the binding signal (ERG) was 1.15 fold enrichment (6-mer frequency, TF over GST control), the binding signal (ELF1) was 1.27 fold enrichment (6-mer frequency, TF over GST control) and the binding signal (EHF) was 1.18 fold enrichment (6-mer frequency, TF over GST control). For the same sequence, the binding signal (SPI1) was 1.19 fold enrichment (6-mer frequency, TF over GST control), the binding signal (SPIB) was 1.15 fold enrichment (6-mer frequency, TF over GST control) and the binding signal (ELK3) was 1.31 fold enrichment (6-mer frequency, TF over GST control).
